About 83,000 compounds went through this panel and 20% of them were active in at least one assay; those are over-represented in the sample as a whole.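 Results are percent growth after 48 hours of single-concentration exposure. 100 means growth as in untreated cells, lower positive values show inhibition; negative values down to -100 show cell death.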 Values without a mark were called inactive. Active and inactive are the calls of the source. Rule for the calls: active = growth percent below 10; inactive = the rest.

Among the test systems are NCI-H23 lung; NCI-H226 lung; NCI-H322M lung; HOP-62 NSCLC; NCI-H460 lung; HOP-92 NSCLC; NCI-H522 lung; A549/ATCC NSCLC; 786-0 renal; COLO 205 colon; DU-145 prostate; K-562 leukemia; MALME-3M melanoma; MDA-MB-231 breast; RXF 393 renal; SF-268 CNS; SF-295 CNS; SF-539 CNS; UACC-257 melanoma; M14 melanoma.
Holding throughout (test): NCI-60 one-dose screen, 48 h (100 = growth as untreated, 0 = no growth, -100 = all killed)
Common to all, as to conditions: 10 µM unless noted

`O=C(CSc1nc2ccccc2c(=O)n1-c1ccc(S(=O)(=O)Nc2ccc(Cl)nn2)cc1)Nc1ccc(S(=O)(=O)Nc2ccc(Cl)nn2)cc1`: the growth with NCI-H23 lung was 100%; with NCI-H226 lung, 99%; with NCI-H322M lung, 101%; with HOP-62 NSCLC, 104%; with NCI-H460 lung, 101%; with HOP-92 NSCLC, 107%. The growth is 101% in the assay on NCI-H522 lung; 105% in the assay with A549/ATCC NSCLC; 98.7% in the assay with 786-0 renal; 111% in the assay on COLO 205 colon; 107% with DU-145 prostate; 88.1% with K-562 leukemia. Moreover, the growth in the assay with MALME-3M melanoma is 102%; in the assay on MDA-MB-231 breast, 102%; with RXF 393 renal it was 102%; with SF-268 CNS, 101%; in the assay on SF-295 CNS, 102%; in the assay on SF-539 CNS, 103%. Besides, the growth with UACC-257 melanoma is 101%; with M14 melanoma, 111%.
For the compound `COc1ccccc1/C=C/C(=O)c1nnn(-c2ccc(F)cc2)c1C`, the growth is 42.9% in the assay with NCI-H23 lung; 53.1% in the assay with NCI-H226 lung; 70.6% in the assay on NCI-H322M lung; 72.2% in the assay with HOP-62 NSCLC; 28.4% with NCI-H460 lung; 72.9% in the assay on HOP-92 NSCLC. Further, the growth was 54% with NCI-H522 lung; 41.7% with A549/ATCC NSCLC; 84.5% with 786-0 renal; 72.4% with COLO 205 colon; 3.67% (active) in the assay on DU-145 prostate; 8.81% (active) in the assay on K-562 leukemia. Besides, the growth in the assay on MALME-3M melanoma is 70.6%; with MDA-MB-231 breast, 65.6%; with RXF 393 renal, 40.7%; in the assay with SF-268 CNS, 66.2%; in the assay on SF-295 CNS, 64.3%; with SF-539 CNS, 20.7%. Besides, the growth is 71.3% in the assay on UACC-257 melanoma and 62.3% with M14 melanoma.
Take `NC(N)=NS(=O)(=O)c1ccc(N=Nc2c(N)nn(-c3ccc([N+](=O)[O-])cc3[N+](=O)[O-])c2N)cc1`: the growth is 98.1% in the assay on NCI-H23 lung; 93.3% with NCI-H226 lung; 92.9% in the assay on NCI-H322M lung; 104% in the assay on HOP-62 NSCLC; 107% in the assay on NCI-H460 lung; 88.2% in the assay on HOP-92 NSCLC. Besides, the growth with NCI-H522 lung is 97.2%; in the assay with A549/ATCC NSCLC, 103%; with 786-0 renal, 103%; in the assay with COLO 205 colon, 106%; with DU-145 prostate, 107%; with K-562 leukemia it was 87.4%. In addition, the growth was 106% with MALME-3M melanoma; 102% with MDA-MB-231 breast; 89% in the assay with RXF 393 renal; 100% in the assay with SF-268 CNS; 108% in the assay on SF-295 CNS; 95% in the assay with SF-539 CNS. For the same compound, the growth was 103% in the assay with UACC-257 melanoma and 102% with M14 melanoma.
As for `CCOC(=O)C(=O)Nc1ccc2c(ccn2C(=O)c2cccc(F)c2)c1`, the growth was 95.8% in the assay on NCI-H23 lung; 97.2% with NCI-H226 lung; 93.8% with NCI-H322M lung; 95.9% in the assay on HOP-62 NSCLC; 100% in the assay with NCI-H460 lung; 78.9% with HOP-92 NSCLC. Moreover, the growth in the assay with NCI-H522 lung is 96.1%; in the assay on A549/ATCC NSCLC, 102%; in the assay with 786-0 renal, 97.6%; in the assay with COLO 205 colon, 108%; in the assay with DU-145 prostate, 67.7%; in the assay with K-562 leukemia it was 101%. Besides, the growth is 102% in the assay on MALME-3M melanoma; 107% in the assay with MDA-MB-231 breast; 104% in the assay on RXF 393 renal; 99% in the assay with SF-268 CNS; 92% in the assay with SF-295 CNS; 91.5% in the assay on SF-539 CNS. For the same compound, the growth with UACC-257 melanoma was 99.1%; in the assay with M14 melanoma, 95.3%.
On to `COc1cc(C(=O)c2cc(C(C)=O)c3ccc(C)cn23)cc(OC)c1OC`, for which the growth is 48.9% in the assay on NCI-H23 lung; 66.3% in the assay with NCI-H226 lung; 66% in the assay on NCI-H322M lung; 52.4% with HOP-62 NSCLC; 15.9% in the assay with NCI-H460 lung; 97% with HOP-92 NSCLC. Also, the growth in the assay on NCI-H522 lung was 38.4%; in the assay on A549/ATCC NSCLC, 46.7%; in the assay on 786-0 renal, 50.5%; in the assay with COLO 205 colon it was 39.8%; in the assay on DU-145 prostate, 66.9%; in the assay with K-562 leukemia it was 19.2%. The growth was 43.9% in the assay on MALME-3M melanoma; 55.2% in the assay with MDA-MB-231 breast; 58.6% in the assay with RXF 393 renal; 61.3% in the assay with SF-268 CNS; 7.71% (active) in the assay on SF-295 CNS; 34.7% with SF-539 CNS. The growth with UACC-257 melanoma is 76.7%; in the assay with M14 melanoma, 16.1%.
On to `O=C(CCCCCCNC(=O)C(O)(O)C(F)(F)F)Nc1ncc(-c2ccccc2)s1`, for which the growth is -1.99% (active) in the assay on NCI-H23 lung; 14.9% in the assay on NCI-H226 lung; 3.47% (active) in the assay with NCI-H322M lung; -6.52% (active) in the assay on HOP-62 NSCLC; 2.92% (active) in the assay on NCI-H460 lung; -19.4% (active) in the assay with HOP-92 NSCLC. In addition, the growth in the assay on NCI-H522 lung is -38.1% (active); in the assay with A549/ATCC NSCLC, -12.9% (active); in the assay on 786-0 renal it was 17.1%; in the assay on COLO 205 colon, -73.3% (active); with DU-145 prostate, 3.28% (active); in the assay on K-562 leukemia it was 11.7%. For the same compound, the growth with MALME-3M melanoma is 13.6%; in the assay on MDA-MB-231 breast, 15.9%; with RXF 393 renal it was -48.5% (active); in the assay with SF-268 CNS, 1.35% (active); in the assay on SF-295 CNS it was -35.1% (active); with SF-539 CNS, 13.9%. In addition, the growth in the assay with UACC-257 melanoma is 20.8%; with M14 melanoma, 14.3%.
As for `C/C(CC1(O)C(=O)Nc2ccccc21)=N\O` (stereo not given), the growth was 101% with NCI-H23 lung; 98% in the assay on NCI-H226 lung; 102% in the assay on NCI-H322M lung; 95.2% in the assay with HOP-62 NSCLC; 101% in the assay on NCI-H460 lung; 93.9% in the assay on HOP-92 NSCLC. The growth in the assay on NCI-H522 lung is 91.3%; in the assay with A549/ATCC NSCLC, 102%; in the assay on 786-0 renal it was 101%; in the assay with COLO 205 colon it was 103%; with DU-145 prostate it was 109%; with K-562 leukemia, 99.6%. Also, the growth was 96.2% in the assay on MALME-3M melanoma; 94.8% with MDA-MB-231 breast; 103% in the assay on RXF 393 renal; 98.3% in the assay with SF-268 CNS; 98.6% in the assay with SF-295 CNS; 94.7% in the assay on SF-539 CNS. Besides, the figures for the growth with UACC-257 melanoma and in the assay with M14 melanoma were 105% and 97.9%, respectively.

The record behind these values is PubChem BioAssay (NCI).
